Experimental data: PubChem BioAssay AID1347076 (National Center for Advancing Translational Sciences (NCATS), 2019)
Where “and” joins values, the source holds several entries; their conditions need not be identical. Equal values may be shown once. About 13,000 (3.2%) of roughly 400,000 compounds were called active. Not shown: some 18% with an inconclusive outcome. What follows is part of a selection rich in actives, with near analogues and random picks from the rest. A number with no mark means an inactive call. The call rests on the fitted dose curve; in most records, active means well fitted cell-killing curve with a large enough effect; inconclusive means small, poorly fitted or top-dose-only effect, or effect the other way; inactive means flat fitted curve, though single readings scatter.

test: qHTS assay for MDR1-selective chemotherapeutics: Primary screen using the drug-selected MDR subline cells KB-V1; conditions: KB-V1 MDR cells viability, CellTiter-Glo, 72 h; series mostly up to 46.1 µM; activity change, negative = cytotoxicity: at the top concentration; further: nearly all actives have a fitted effect of over 60% in size
Method in brief: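 Cells of the MDR subline KB-V1 are plated, dosed with compound at multiple concentrations, and incubated 72 h at 37 degrees C; CellTiter-Glo is then added and luminescence read after 10 min.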
On the % scale 0 is the no-effect control and ±100 the full control effect; potency means the concentration at half of the fitted maximal effect.

In the case of `Cc1c(Cl)cccc1NC(=O)Nc1ccc(C(=O)N2CCCC2)cc1`, the Potency is reported as 16.4 µM (active).
With `CCOP(=O)(OCC)C(Nc1cccc(C)c1)c1ccc(F)cc1` (stereo not given) the Potency was 16.4 µM (active).
With `Cn1c(=O)c2c(nc(Br)n2CCSc2nc3ccccc3o2)n(C)c1=O` the Potency was 6.51 µM (active).
For `CCc1ccc(-c2nn(-c3ccccc3C)cc2C(=O)N2CCN(C3CCS(=O)(=O)C3)CC2)cc1` (stereo not given), the Potency was 14.6 µM (active).
With `CCCN(CCC)CCNC(=O)c1cc2c(C)nc3ccccc3c2o1` the Potency was 14.1 µM (active).
With `COc1ccccc1CC(=O)Nc1ccc([N+](=O)[O-])cc1OC` the Potency was 16.4 µM (active).
For `COc1cc(C2c3cc4c(cc3C(O)C3COC(=O)C23)OCO4)cc(OC)c1OC` (stereo not given), the Potency was 4.11 µM (active) and 231 nM (active).
With `Cc1ccccc1-c1ccc(Nc2ccc(C(=O)N3CCOCC3)cc2)nn1` the Potency was 14.6 µM (active).
With `CN(c1ccccc1)c1nc(N)c([N+](=O)[O-])c(NCc2ccco2)n1` the Potency was 20.6 µM (active).

In order of falling “activity change, negative = cytotoxicity” value:
1. Cc1ccccc1NC(=O)Cc1nc(COC(=O)CNC(=O)c2ccc(Cl)cc2Cl)cs1  19.5%
2. CCOC(=O)c1cc2cc(OC)ccc2n1C1CCN(C)CC1  17.4%
3. CCn1cc(C(=O)N2CCN(C3CCCCC3)CC2)c2cc(OC)c(OC)cc2c1=O  17.4%
4. CS(=O)(=O)/C(C#N)=C/c1cccn1S(=O)(=O)c1ccc([N+](=O)[O-])cc1  14.5%
5. O=C(Nc1cccc(Cl)c1)c1csnn1  12%
6. COc1ccc(C(C)(O)c2nc(-c3ccc(C)c(C)c3)cs2)cc1 (stereo not given)  8.75%
7. CCN(CC)C(=O)CSc1nc2ccccc2o1  6.7%
8. COc1cc(OC)c2c(c1)OC(=O)CC2c1cc(OC)c(OC)c(OC)c1 (stereo not given)  6.5%
9. Cc1csc[n+]1CCC1CCCCC1  5.44%
10. COc1ccc(C2NC(=O)N(C)C3=C2C(=O)N(c2ccc(C(=O)O)cc2)C3)cc1 (stereo not given)  5.43%
11. O=S1(=O)N=C(Oc2cccc(Br)c2)c2ccccc21  5.35%
12. Cc1nn(C)c2c1c(C(F)(F)F)cc(=O)n2C(C)C(=O)NCc1ccc(Cl)cc1 (stereo not given)  4.71%
13. COCCNc1nc(N)c([N+](=O)[O-])c(NCCO)n1  3.27%
14. Cc1ccccc1S(=O)(=O)NC(=O)C1(C)CCN1C(=O)C1(c2ccccc2)CCCC1 (stereo not given)  3.11%
15. Cc1cccc(C(=O)OCC(=O)Nc2ccc(F)cc2)c1  2.36%
16. COc1cc([N+](=O)[O-])ccc1NC(=O)CN1CCCC1  1.92%
17. Cc1cccc(S(=O)(=O)N(C)C[C@@H]2OCc3cnnn3CCCC(=O)N([C@H](C)CO)C[C@@H]2C)c1  1.87%
18. CCCNC(=O)c1cc(C2CCCCN2S(=O)(=O)c2ccc(C#N)cc2)on1 (stereo not given)  0.778%
19. COc1ccccc1CC(=O)Nc1ccc(F)cc1F  0.422%
20. O=C(CN1CCSc2ccccc21)N1CCN(c2ccccc2)CC1  0%
21. COc1cc(C2CC(=O)Oc3cc(OC)c(OC)c(OC)c32)cc(OC)c1OC (stereo not given)  -0.0159%
22. O=C(Nc1ccc(Cl)cc1)Nc1ccc(C(=O)N2CCOCC2)cc1  -1.12%
23. COc1cccc(Nc2nc(N)c([N+](=O)[O-])c(NCc3ccco3)n2)c1  -1.12%
24. O=C(Nc1ccc(N2CCOCC2)cc1)c1cccc2c(-c3ccc(F)c(F)c3)coc12  -1.2%
25. CCc1ccccc1OCCSc1nc(-c2cccs2)nc2cc(=O)[nH]n12  -1.44%
26. Cc1ccn(CC(=O)NC2CCCN(Cc3ccccc3F)C2)n1 (stereo not given)  -2.26%
27. Cc1cccc(-c2cnc(C(O)c3ccc4ccccc4c3)[nH]2)c1 (stereo not given)  -2.55%
28. Cc1nc2ccccc2c2oc(C(=O)NCCCN3CCC(C)CC3)cc12  -3.06%
29. Cc1ccc(CNC(=O)CCc2c(C)nc3c(c(C)nn3-c3ccccc3)c2C)cc1  -3.47%
30. CCN(CC)CCNC(=O)c1ccc(NC(=O)c2cc(-c3ccncc3)nc3ccccc23)cc1  -4.9%
31. C[C@H]1CN(c2ccc(Br)cc2)C(=O)[C@@H]1CC(=O)Nc1ccc(Br)cc1  -5.07%
32. Cc1nnc(SCC(=O)NCc2ccccc2Cl)c2nn(-c3ccccc3)c(C)c12  -5.48%
33. O=C(NCc1cccnc1)c1cc(C2CCCCN2C(=O)CCc2ccccc2)on1 (stereo not given)  -5.51%
34. CCCCOC(=O)c1ccc(NC(c2ccc(C)cc2)P(=O)(OC)OC)cc1 (stereo not given)  -7.03%
35. Cn1c(=O)[nH]c(=O)c2c1nc(Br)n2CCCCSc1nc2ccccc2o1  -10.4%
36. Cc1ccc2sc(N(Cc3cccnc3)C(=O)C3COc4ccccc4O3)nc2c1C (stereo not given)  -11.2%
37. Cc1cc(Nc2ccc(C(=O)N3CCCCC3)cc2)c2cccc(C)c2n1  -12.8%
38. O=C(Cc1ccc([N+](=O)[O-])cc1)Nc1ccc(C(=O)N2CCOCC2)cc1  -16.5%
39. CNC(=O)C[C@H]1C(=O)N(c2ccc(OC)cc2)C[C@@H]1Cc1ccccc1  -17.1%
40. COc1ccccc1N1CCN(C(=O)c2cn(-c3ccccc3)nc2-c2cccnc2)CC1  -21.6%
41. COc1cc(C)c(CN2CCN(C(=O)CCC(=O)c3ccc(C)s3)CC2)cc1OC  -26.6%
